Consider 43 compounds from publication PMC4336329 (PLoS ONE, 2015).

Each structure is given as a SMILES string. Hit rate of the full screen: of about 310,000 compounds, about 14,000 (4.5%) showed an effect of 50% or more. Effects have a minus sign here. This is one part of a sample in which strong results are shown more often than they occur.
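Further: peak tail current of the secondary pulse compared with the same well before compound.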

human ether-à-go-go-related gene (hERG) potassium channel, sequence (Q12809 whole entry, looked up): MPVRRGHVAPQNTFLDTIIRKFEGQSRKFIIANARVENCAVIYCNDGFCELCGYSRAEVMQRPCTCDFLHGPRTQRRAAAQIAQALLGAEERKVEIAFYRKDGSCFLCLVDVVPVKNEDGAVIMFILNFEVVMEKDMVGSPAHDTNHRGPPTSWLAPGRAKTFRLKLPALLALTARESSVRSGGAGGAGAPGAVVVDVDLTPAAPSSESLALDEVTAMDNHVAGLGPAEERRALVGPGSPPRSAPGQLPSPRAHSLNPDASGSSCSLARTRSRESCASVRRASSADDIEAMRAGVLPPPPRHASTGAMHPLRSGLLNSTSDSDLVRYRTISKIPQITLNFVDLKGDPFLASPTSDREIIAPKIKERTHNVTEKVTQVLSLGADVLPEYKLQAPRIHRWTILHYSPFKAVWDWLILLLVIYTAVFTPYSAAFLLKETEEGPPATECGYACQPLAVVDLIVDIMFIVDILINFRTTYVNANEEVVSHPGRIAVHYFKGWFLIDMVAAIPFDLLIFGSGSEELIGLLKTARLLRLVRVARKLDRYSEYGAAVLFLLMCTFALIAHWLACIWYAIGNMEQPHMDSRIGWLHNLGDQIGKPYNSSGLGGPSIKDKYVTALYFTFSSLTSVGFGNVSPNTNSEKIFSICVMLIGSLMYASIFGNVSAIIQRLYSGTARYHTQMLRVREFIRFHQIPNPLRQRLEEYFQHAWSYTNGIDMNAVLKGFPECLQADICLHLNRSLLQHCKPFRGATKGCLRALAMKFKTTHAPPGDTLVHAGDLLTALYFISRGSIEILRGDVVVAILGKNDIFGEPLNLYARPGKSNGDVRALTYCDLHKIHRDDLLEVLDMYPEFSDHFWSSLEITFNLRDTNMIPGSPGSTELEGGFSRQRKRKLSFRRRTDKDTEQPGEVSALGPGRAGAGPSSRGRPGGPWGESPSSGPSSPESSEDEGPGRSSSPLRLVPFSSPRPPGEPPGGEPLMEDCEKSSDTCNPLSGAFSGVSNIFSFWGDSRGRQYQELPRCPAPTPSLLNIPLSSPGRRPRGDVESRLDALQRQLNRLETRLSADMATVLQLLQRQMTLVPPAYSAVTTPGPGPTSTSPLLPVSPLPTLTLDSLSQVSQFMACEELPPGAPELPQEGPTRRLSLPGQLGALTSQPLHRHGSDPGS

The assay addresses human ether-à-go-go-related gene (hERG) potassium channel (human, UniProt Q12809). Put plainly: primary screen, population patch clamp on CHO cells stably expressing hERG; higher = less effect of the substance.
For `COCCN(Cc1ccccc1)C(=O)c1cccc(S(=O)(=O)N2CCN(c3ccccc3)CC2)c1`, the “hERG current change (%, negative = inhibition) at 10uM” value is given as -52.8%.
The value for `Cc1c(C(=O)N2CCN(c3ccc(F)cc3)CC2)sc2ncnc(N3CCN(c4ccccn4)CC3)c12` was -65.1%; that for `CC(=O)Nc1nc(-c2cccc3ccccc23)cs1` was -9.32%.
Consider `Cc1nn(-c2cc(N3CCOCC3)ccc2[N+](=O)[O-])c(=O)c2ccccc12`, for which the “hERG current change (%, negative = inhibition) at 10uM” value is recorded as -4.66%.
As for `C=C(C)Cn1c(SCCCO)nc2c1c(=O)[nH]c(=O)n2C`, the figure is -4.83%; as for `c1ccc(CN2CCN(c3nc(-c4ccccn4)nc4ccccc34)CC2)cc1`, 5.45%; as for `O=C(CSCc1ccc([N+](=O)[O-])cc1)Nc1ccccc1C(=O)O`, 24.7%.
For `CSc1nnc2c3cc(C)ccc3n(Cc3ccccc3)c2n1`, the “hERG current change (%, negative = inhibition) at 10uM” value came to 2.55%.
On to `CCN(CC)CCOC(=O)/C=C/c1ccccc1.Cl`, for which the “hERG current change (%, negative = inhibition) at 10uM” value is -12.4%.
The value for `Cc1cc(C)cc(OCC(=O)NC2CCCc3ccccc32)c1` (stereo not shown) was -1.2%; that for `COC(=O)c1c(NC(=O)CC2SCC(C(=O)OC)NC2=O)sc2c1CCCC2` (stereo not shown) was -5%; that for `CC(=O)c1ccc(OCC(=O)Nc2c(C)nn(-c3ccccc3)c2C)cc1` was -2.73%.
As for `CCOc1ccc(NC2=NCC(=O)N2Cc2cccs2)cc1.Cl`, the figure is -1.9%; as for `O=C(COc1ccccc1Cl)NC(=O)NC1CCCCC1`, 5.11%; as for `COc1ccc(C(=O)NC(C)c2ccc(-n3ccnc3)cc2)cc1[N+](=O)[O-]` (stereo not shown), -77.9%.
As for `COc1cc(/C=C/C(=O)OCC(=O)Nc2sc3c(c2C#N)CCC(C)C3)ccc1OCC#N` (stereo not shown), the figure is 12.1%; as for `CCCNS(=O)(=O)c1ccc(OCC(=O)N2CCN(Cc3ccc4c(c3)OCO4)CC2)c(C)c1`, -61.6%.
Consider `CN(C)CC/C=C1\c2ccccc2Sc2ccc(Cl)cc21.Cl`, for which the “hERG current change (%, negative = inhibition) at 10uM” value is -56.7%.
As for `Cc1ccc(OCC(=O)NNC(=O)C2CCN(c3ncccn3)CC2)cc1`, the figure is -18.6%; as for `Cc1sc2nc(CSc3ccccc3)nc(N3CCOCC3)c2c1C`, 2.04%.
In the case of `CCCCC(O)(CCN1CCOCC1)c1ccc(Cl)cc1.Cl` (stereo not shown), the “hERG current change (%, negative = inhibition) at 10uM” value is listed as -66.5%.
The value for `COc1ccccc1CC(=O)Nc1c[nH]c(=O)[nH]c1=O` was 38.8%; that for `Cn1c(=O)[nH]c(=O)c2c1nc(SCC(=O)O)n2CCCc1ccccc1` was 3.89%.
The value for `OCC[C@@H]1C[C@H](O)[C@@H](O)[C@@]2(Cc3ccccc3CCO2)O1` was 10.6%.
For the compound `CCOc1cc(N2CCOCC2)c(OCC)cc1NC(=O)CN1C(=O)NC2(CCCCCCC2)C1=O`, the “hERG current change (%, negative = inhibition) at 10uM” value was -63%.
The value for `O=C(COc1ccc(Br)cc1Br)NC1CCCC1` was 12.9%; that for `Cc1nc2ncnn2c(N2CCN(c3cccc(C(F)(F)F)c3)CC2)c1C` was -64.1%.
Consider `Cc1ccc(S(=O)(=O)N2CCC(C(=O)OCC(=O)N3CCc4ccccc43)CC2)cc1`, for which the “hERG current change (%, negative = inhibition) at 10uM” value was -25.4%.
In the case of `O=C(c1ccc(F)cc1)N1CCN(c2ncccn2)CC1`, the “hERG current change (%, negative = inhibition) at 10uM” value is given as -1.2%.
The value for `COc1ccc(C(=O)NCC(=O)OCC(=O)N2N=C(c3ccc(Cl)cc3)CC2c2ccco2)cc1OC` (stereo not shown) was -5.57%; that for `Cc1nn(-c2ccccc2)c(C)c1NC(=O)COC(=O)c1cccc(OC(F)F)c1` was -38.1%; that for `CCOC(=O)N1CCC(N2Cc3cccc(C(=O)O)c3C2=O)CC1` was -23.6%.
As for `CCOC(=O)c1oc2ccccc2c1COC(=O)C(C)NC(=O)c1ccco1` (stereo not shown), the figure is -16.5%; as for `CN(CCOc1ccccc1)C(=O)c1cc(S(=O)(=O)N2CCCCC2)ccc1Cl`, -42.7%; as for `COc1ccc(/C=N/NC(=O)c2cccc([N+](=O)[O-])c2)cc1OC`, 5.28%.
As for `CCOC(=O)c1sc2nc(SCC#N)n(CC3CCCO3)c(=O)c2c1C` (stereo not shown), the “hERG current change (%, negative = inhibition) at 10uM” value is on record as -13.5%.
The value for `CCCCN(C(=O)c1cccc(S(=O)(=O)N2CCCC2)c1)c1c(N)n(CCC)c(=O)[nH]c1=O` was 4.89%; that for `CC(O)CNc1nc2c(c(=O)n(Cc3ccc(Cl)c(Cl)c3)c(=O)n2C)n1C` (stereo not shown) was -17.3%; that for `CC1(c2ccccc2)NC(=O)N(Cc2ccc([N+](=O)[O-])cc2)C1=O` (stereo not shown) was -31%.
The value for `CC(C)(O)C(=O)NN(Cc1ccccc1)c1ccccc1` was 16.2%; that for `COc1cc2c(cc1OC)CN(CCC(C)c1ccc(Cl)cc1)CC2.O=C(O)/C=C\C(=O)O` (stereo not shown) was -72.1%; that for `O=C(c1cc(-c2ccncc2)nc2ccccc12)N1CCN(S(=O)(=O)/C=C/c2ccccc2)CC1` was -66.6%.
As for `Cc1ccc(NCc2nnc(SCCN3CCCCC3)n2CC2CCCO2)c(C)c1` (stereo not shown), the figure is -58.5%.
